Measured values taken from PubChem BioAssay.
Unmarked numbers belong to inactive results. Calls of active or inactive are those of the source. Rule as the data show it, unless noted: active = inhibition above about 28%; inactive = the rest.

What was measured:
[1] = StAR promoter reporter inhibitors, counter-screen for LRH-1 inverse agonist project, cell-based, luminescence, high throughput (AID 651611); conditions: StAR promoter luciferase reporter counterscreen, at 3.6 µM, hits give high values
[2] = target: Nuclear receptor subfamily 5 group A member 2 (Homo sapiens) (UniProt O00482); experiment: LRH-1 (NR5A2) inverse agonists, retest, confirmation, cell-based, luminescence (AID 651613; in the data active = inhibition above about 42%;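 also: HEK293T cells co-transfected with LRH-1 and StAR promoter luciferase reporter; 0% = vehicle wells and 100% = parental cells lacking receptor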); conditions: cell-based LRH-1 luciferase reporter, inverse agonism; at 3.6 µM; hits give high values
[3] = target: Steroidogenic factor 1 (Homo sapiens) (UniProt Q13285); experiment: SF1 (NR5A1) inverse agonists, counter-screen for LRH-1 inverse agonist project, cell-based, luminescence, high throughput (AID 651614; in the data active = inhibition above about 44%;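 also: cells cotransfected with StAR promoter reporter and SF1 expression vector; 0% = vehicle on cells with receptor and 100% = vehicle on cells lacking receptor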); conditions: cell-based SF1 luciferase reporter, at 3.6 µM, hits give high values
[4] = VP16 transactivation reporter inhibitors, counter-screen for LRH-1 inverse agonist project, cell-based, luminescence, high throughput (AID 651615; in the data active = inhibition above about 33%); conditions: Gal4-VP16 luciferase reporter cells, at 3.6 µM, hits give high values

Sequence of Nuclear receptor subfamily 5 group A member 2 (Homo sapiens) (O00482 whole entry, looked up): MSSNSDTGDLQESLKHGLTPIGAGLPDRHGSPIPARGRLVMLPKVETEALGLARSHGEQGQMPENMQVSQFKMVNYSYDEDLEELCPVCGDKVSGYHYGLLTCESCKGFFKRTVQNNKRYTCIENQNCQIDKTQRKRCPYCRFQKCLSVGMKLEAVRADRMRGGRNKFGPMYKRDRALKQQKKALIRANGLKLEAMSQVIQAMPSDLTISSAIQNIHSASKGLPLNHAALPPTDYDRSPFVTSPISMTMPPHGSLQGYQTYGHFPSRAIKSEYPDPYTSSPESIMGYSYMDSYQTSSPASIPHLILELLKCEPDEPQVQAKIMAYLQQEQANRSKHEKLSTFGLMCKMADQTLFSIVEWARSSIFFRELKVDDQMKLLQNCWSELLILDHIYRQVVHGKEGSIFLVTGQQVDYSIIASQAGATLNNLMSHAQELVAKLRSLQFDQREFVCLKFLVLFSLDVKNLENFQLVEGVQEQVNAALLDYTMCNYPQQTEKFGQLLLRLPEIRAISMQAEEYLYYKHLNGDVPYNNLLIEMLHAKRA
Sequence of Steroidogenic factor 1 (Homo sapiens) (Q13285 whole entry, looked up, the tested form may be a part): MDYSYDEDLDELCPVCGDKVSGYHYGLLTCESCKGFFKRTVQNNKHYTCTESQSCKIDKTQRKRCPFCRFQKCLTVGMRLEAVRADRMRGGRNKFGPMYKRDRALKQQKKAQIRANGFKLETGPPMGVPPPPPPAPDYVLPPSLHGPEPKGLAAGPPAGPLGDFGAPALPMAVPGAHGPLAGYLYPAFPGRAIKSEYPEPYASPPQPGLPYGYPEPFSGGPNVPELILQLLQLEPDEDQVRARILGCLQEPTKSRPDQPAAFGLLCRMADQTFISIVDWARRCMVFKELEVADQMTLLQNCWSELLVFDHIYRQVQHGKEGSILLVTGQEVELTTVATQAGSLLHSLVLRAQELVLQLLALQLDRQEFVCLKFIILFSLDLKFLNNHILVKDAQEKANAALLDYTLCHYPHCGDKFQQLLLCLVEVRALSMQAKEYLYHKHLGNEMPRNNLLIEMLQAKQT

SMILES | inhibition [1] | inhibition [2] | inhibition [3] | inhibition [4]
CC(=O)N1CCN(c2ccc(NC(=O)c3ccc([N+](=O)[O-])o3)cc2Cl)CC1 | 22.9% | 60% (active) | 65.1% (active) | -26.3%
O=c1c2ccccc2ncn1Cc1ccco1 | 1.6% | 10.5% | 18.4% | 0.81%
CS(=O)(=O)N1CCN(c2ccccc2NC(=O)c2cc3ccccc3o2)CC1 | 26.4% | 47.5% (active) | 33.7% | -6.66%
CCOc1ccc(NC(=O)COC(=O)c2cc([N+](=O)[O-])ccc2N2CCOCC2)cc1 | 6.26% | 55.9% (active) | 50.6% (active) | -1%
CCn1c(CN2CCN(c3ccc(Cl)cc3)CC2)nc2ccccc21 | 2.05% | 46% (active) | 36.1% | 7.76%
O=C(CN1C(=O)C(c2ccc(F)cc2)=NC12CCCC2)Nc1ccc(F)cc1 | 23.4% | 52.2% (active) | 49.4% (active) | 38.4% (active)
CC1(C(=O)NCc2ccc3c(c2)OCO3)CCN1C(=O)Cc1ccc(Cl)cc1Cl (configuration not stated) | 7.73% | 56.5% (active) | 47% (active) | -2.52%
CC(C)Oc1cccc(-c2cc(C(=O)NN3CCOCC3)c3ccccc3n2)c1 | 17.5% | 40.7% | 40.4% | -17.7%
NC(=O)c1ccc(NC(=O)COC(=O)C2COc3ccccc3O2)cc1 (configuration not stated) | 21.9% | 52.4% (active) | 56.7% (active) | -20.5%
COc1ccnc(Oc2ccccc2)c1C(=O)N/C=N/OCc1ccccc1F | 12.8% | 56.9% (active) | 48.8% (active) | -12.9%
CC(=O)/C(=N/Nc1ccccc1[N+](=O)[O-])N1CCCc2ccccc21 | 17.5% | 49.2% (active) | 52.1% (active) | 22.7%
COc1ccc(C2=CC(=O)OC3(CCCCC3)O2)cc1 | 15.4% | 63.9% (active) | 45.4% (active) | 6.01%
COc1ccc(/C=C2/C(=O)OCc3cc(OC)c(OC)cc32)cc1 | 36.9% (active) | 56.4% (active) | 57.9% (active) | 23.4%
CC(C)CNC(=O)COC(=O)c1c2c(nc3ccccc13)/C(=C/c1cccs1)CC2 | -15.9% | 4.19% | -12.8% | -8.73%
Cc1ccc[n+](CC(=O)Nc2ccc(Cl)c([N+](=O)[O-])c2)c1 | 9.69% | 47% (active) | 39.2% | 13.9%
CN(C)c1ccc(CN(C(=O)C2COc3ccccc3O2)C2CCS(=O)(=O)C2)cc1 (configuration not stated) | 3.73% | 35.1% | 39.1% | 1.92%
COc1ccc(C(=O)OCC(=O)Nc2ccc(N3CCOCC3)cc2)cc1OC | 10.1% | 52.8% (active) | 51.7% (active) | -1.85%
COc1ccc(NC(=O)CSc2nnc(Cc3ccccc3)c(=O)n2N)c(OC)c1 | 5.02% | 51% (active) | 54.2% (active) | 5.51%
COc1ccccc1-c1cc(NC=O)c2ncc(-c3ccc(S(C)(=O)=O)cc3)n2c1 | 31.8% (active) | 42.8% (active) | 46.9% (active) | -33.2%
CC(=O)Nc1ccc(NC(=O)COC(=O)c2cc(S(=O)(=O)N3CCCC3)ccc2O)cc1 | 21% | 58.9% (active) | 61.4% (active) | -14.8%
COc1cccc2sc(N3CCN(C(=O)c4ccc([N+](=O)[O-])o4)CC3)nc12 | 25.2% | 69.2% (active) | 70.4% (active) | -23.4%
CC(=O)NC12CC3CC(C1)CC(C(=O)Nc1nc4ccc(S(C)(=O)=O)cc4s1)(C3)C2 | 11.2% | 50.8% (active) | 45.2% (active) | -1.09%
Cc1cc(=O)oc2c(C)c(OCC(=O)NC3CC(C)(C)NC(C)(C)C3)ccc12 | -1.6% | 48% (active) | 55% (active) | -11.2%
CCOC(=O)c1c(C)[nH]c(C(=O)COC(=O)/C=C/c2ccc3c(c2)OCO3)c1C | 13% | 36.5% | 43.6% (active) | 7.82%
CCOCC(=O)Nc1ccc([N+](=O)[O-])cc1C | 9% | 59.1% (active) | 57.7% (active) | 4.94%
COc1ccc(-c2cc(C(F)F)n3ncc(C(=O)N4CCc5ccccc5C4)c3n2)cc1 | 17.2% | 58.3% (active) | 56.7% (active) | -2.06%
S=C(Nc1cccnc1)Nc1cccc2cnccc12 | 9.29% | 17.3% | 26.2% | 17%

SMILES | inhibition [1] | inhibition [2] | inhibition [3] | inhibition [4]
CCn1cc(Br)c(C(=O)Nc2ccccc2C(=O)OC)n1 | 7.57% | 47.4% (active) | 46.6% (active) | -5.16%
Cc1cc2ccccn2c1C(=O)c1ccc([N+](=O)[O-])o1 | 41% (active) | 68.3% (active) | 62.2% (active) | -0.71%
COc1cc(CCNc2ccc3nnc(-c4ccccc4)n3n2)cc(OC)c1OC | 50.7% (active) | 37.5% | 28.6% | -65.1%
Nc1c2ccccc2nc2ccccc12 | 14.7% | 106% (active) | 52.1% (active) | 90.4% (active)
O=C(Nc1cccc(NC(=O)c2ccc([N+](=O)[O-])o2)c1)c1ccco1 | 23.5% | 69% (active) | 70.5% (active) | -8.09%
Cc1ccccc1Oc1nc2c(C)cccn2c(=O)c1/C=C(\C#N)C(=O)NC1CCS(=O)(=O)C1 (configuration not stated) | 8.01% | 52.6% (active) | 51.3% (active) | 18.6%
Nc1ccc(Br)c2cccnc12 | 3.69% | 26.2% | 24.8% | -9.28%
S=C(NCc1ccc(Cl)cc1)Nc1ccncc1 | 24.2% | 80.9% (active) | 72.8% (active) | 35.1% (active)
O=C(NCc1ccco1)c1nn(-c2ccccc2)c(=O)c2ccccc12 | 19.6% | 57% (active) | 53.4% (active) | -14.1%
CCOC(=O)N1CCN(C(=O)CSc2nc3c([nH]c4ccccc43)c(=O)n2CC)CC1 | 36.3% (active) | 63.7% (active) | 55.8% (active) | -25.2%
O=[N+]([O-])c1ccc(N2CCCCC2)cc1N1CCOCC1 | 18% | 54.3% (active) | 54.9% (active) | -5.18%
CCOc1ccc(CCNC(=O)COC(=O)c2cccc(S(=O)(=O)N3CCCC3)c2)cc1OCC | -4.16% | 58.6% (active) | 54.1% (active) | 9.86%
CCOc1ccc(CCNC(=O)COC(=O)c2cc(S(=O)(=O)N3CCOCC3)ccc2F)cc1OCC | 5.25% | 53.2% (active) | 57.1% (active) | -4.44%
COc1ccc(S(=O)(=O)N2CCN(CC(=O)Nc3ccc(C)c(F)c3)CC2)cc1 | 17.5% | 58.6% (active) | 51.9% (active) | -4.75%
CCc1nc(SCC(=O)N2CCc3cc(OC)c(OC)cc3C2)c(C#N)cc1C | 3.35% | 47.4% (active) | 45.4% (active) | 1.24%
CCOC(=O)c1ccc(Nc2nc(-c3cccnc3)nc3ccccc23)cc1 | 44.5% (active) | 49.6% (active) | 41.1% | 11.4%
O=C(Sc1cccc2cccnc12)c1ccccc1Br | 86.8% (active) | 92.1% (active) | 85.5% (active) | 88% (active)
COc1ccc(Nc2nc(Nc3ccc(OC)cc3)nc(SC3=NCCS3)n2)cc1 | 19.6% | 53.3% (active) | 53.4% (active) | 4.27%
CC(NC(=O)CCl)c1ccc(Cl)c(Cl)c1 (configuration not stated) | 32.8% (active) | 69.4% (active) | 67.3% (active) | -15.3%
CC1(C)Cc2c(sc3nc(SCC(=O)NCc4ccco4)n(-c4ccccc4)c(=O)c23)CS1 | 14% | 41.6% (active) | 40.7% | 4.77%
COc1cccc(-c2nc(NCC3CCCO3)c3ccccc3n2)c1O (configuration not stated) | 31.9% (active) | 64.7% (active) | 59.1% (active) | -15.4%
CC(=O)N1CCN(c2ccccc2NC(=O)c2cc3ccccc3o2)CC1 | 9.44% | 43.5% (active) | 37.7% | 2.75%
C#Cc1cccc(Nc2nc(NC(C)C)nc3ccsc23)c1 | 17.7% | 63.6% (active) | 60.9% (active) | 20.3%
Cc1c(C(=O)NC(C)c2ccncc2)oc2ccccc12 (configuration not stated) | -19.6% | 44.2% (active) | 42.9% (active) | -7.87%
CCCCCc1ccc(OCCCC[n+]2ccc(C)cc2)c(CCCCC)c1 | 21.4% | 42.3% (active) | 45.7% (active) | 45.6% (active)
COc1ccccc1Oc1nnnn1-c1ccc(C(N)=O)cc1 | 15.4% | 48% (active) | 51.8% (active) | -9.03%
